Measurements from PubChem BioAssay AID2783 (National Center for Advancing Translational Sciences (NCATS), 2010).
Records with an inconclusive call do not appear. Calls of active or inactive are those of the source. Calls follow the shape of the dose curve; as a rule, active = well fitted inhibition curve with a large enough effect in the polarisation, with a control signal flat (not every such curve was filed as active); inconclusive = small, poorly fitted or top-dose-only effect, or effect the other way, or a change in a side signal; inactive = no such curve, though single readings can be large or run the other way; the % refers to the polarisation.

These molecules were tested against Menin (Homo sapiens) (UniProt O00255) (assay: Confirmation of Inhibitors Targeting the Menin-MLL Interaction in MLL Related Leukemias: Competition With Fluorescein Labeled MLL-derived Peptide). Settings: Fluorescence polarization, fluorescein-MLL peptide displacement from menin; series mostly up to 100 µM.
Chain of Menin (Homo sapiens) (O00255 whole entry, looked up): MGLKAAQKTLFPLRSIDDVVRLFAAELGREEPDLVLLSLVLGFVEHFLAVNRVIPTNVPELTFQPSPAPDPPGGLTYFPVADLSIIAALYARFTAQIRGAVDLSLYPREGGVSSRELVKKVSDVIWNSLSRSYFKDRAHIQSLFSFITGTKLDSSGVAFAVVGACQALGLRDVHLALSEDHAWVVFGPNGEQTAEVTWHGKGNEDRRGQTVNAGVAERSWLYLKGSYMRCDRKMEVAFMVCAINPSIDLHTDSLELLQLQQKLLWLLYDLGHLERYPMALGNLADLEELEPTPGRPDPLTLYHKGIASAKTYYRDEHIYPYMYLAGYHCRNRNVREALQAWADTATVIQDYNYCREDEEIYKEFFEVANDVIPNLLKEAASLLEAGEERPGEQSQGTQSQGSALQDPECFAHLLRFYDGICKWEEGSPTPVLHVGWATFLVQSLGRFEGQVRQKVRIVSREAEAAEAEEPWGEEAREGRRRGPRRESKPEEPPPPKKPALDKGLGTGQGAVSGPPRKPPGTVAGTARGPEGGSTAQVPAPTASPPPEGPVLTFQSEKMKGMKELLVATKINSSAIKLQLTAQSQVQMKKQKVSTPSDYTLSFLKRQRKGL

outcome, inactive:
N#Cc1ccc(Cl)cc1NC(=O)CNCc1cccs1, O=C(Cn1c(=O)c2c3c(sc2n(Cc2ccccc2)c1=O)CCCC3)NCCO, CCCN(CCC)CCCNC(=S)Nc1ccc2nc(N3CCCC3)cc(C)c2c1, CC(C)Cc1cc(C(=O)NCCCN2CCOCC2)no1, COc1ccccc1CNCC(=O)Nc1ccc(C#N)cc1, CC(=O)O[C@H]1CSC[C@H]1NC(=O)c1ccccc1, O=c1oc2c(O)c(O)cc3c(=O)oc4c(O)c(O)cc1c4c23, CSC[C@@H]1NC(=S)N(c2ccc(C)cc2)C1=O, O=C(CC(Sc1ccc(Br)cc1)C(=O)O)c1ccc(F)cc1 (stereo not drawn), O=C(NC(=S)N1CCCc2ccccc21)c1ccc([N+](=O)[O-])cc1, COc1ccc(NC(=O)NC2(C(=O)N3CCOCC3)CCCCC2)cc1, N=c1oc2ccccc2cc1-c1nc(-c2ccc(Cl)cc2)cs1, CCOC(=O)c1sc(NC(=O)Nc2ccc(Cl)cc2)nc1C, CCN(CC)c1nc(-c2ccc(C(=O)NN)cc2)nc(-c2ccc(C(=O)NN)cc2)n1, CCc1ccc(NC(=O)CSc2nc(O)cc(=O)n2C2CCCC2)cc1, CN(C)c1ccc(N=Nc2ccc(C(=O)O)cc2)cc1, Cc1ccc(C#CC(C)(O)C(C)(C)C)cn1 (stereo not drawn), COc1ccc(-c2cc(-c3ccc(C)cc3)n[nH]2)c(O)c1, O=C(CSc1ccc(Cl)cc1)Nc1ccc(NC(=O)c2ccco2)cc1, Fc1ccccc1C1c2cccn2CCN1C(=S)Nc1ccc(Br)cc1 (stereo not drawn), COc1ccc(NC(=O)N2CC[C@@]3(CCCN(C(=O)c4csnn4)C3)C2)cc1, Cc1cc(C)c2c(=O)cc(C(=O)NCc3ccccc3)oc2c1, c1ccc2c(c1)NCC1CCCN21 (stereo not drawn), C[N+]1(CCNC(=O)/C=N/O)CCCCC1, CN(C)/C=C(/C(=O)c1ccc(Cl)cc1)S(=O)(=O)c1ccc(Cl)cc1, O=C(/C=C/c1ccccc1)Nc1nnc(SCC(=O)c2ccc3ccccc3c2)s1, CCCC(=O)NC(c1ccccc1Cl)c1ccc2cccnc2c1O (stereo not drawn), C=CCN(CC=C)S(=O)(=O)c1ccc(NC(=S)NC(=O)/C=C/c2cccc3ccccc23)cc1, CC1CN(c2c3c(nc4ncnn24)CCCC3)CC(C)O1 (stereo not drawn), Cc1c(C(=O)OCC(=O)Nc2ccc(S(N)(=O)=O)cc2)oc2c1ccc1ccccc12, CCOC(=O)C1CCN(CC(O)COCc2ccccc2)CC1 (stereo not drawn), CC(=O)Nc1ccc(-c2cc(-c3ccc(NC(C)=O)cc3)nc(-c3ccc(NC(C)=O)cc3)n2)cc1, COC(=O)c1cc(CNC(=O)CCCSc2ccccc2)ccc1OC
